Source: PubChem BioAssay (National Center for Advancing Translational Sciences (NCATS))
Pf growth 96h: inhibits malaria parasite growth, 96 h; Potency, µM (titrated, usually from 28.7 µM), hits mostly inhibitors; 320,000 tested, 6.9% active; P. falciparum luciferase reporter growth, 96 h
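Two-generation exposure (96 h) targets delayed-death phenotype. Reporter parasites carrying integrated firefly luciferase, in red cells at 2% hematocrit and 0.05% parasitemia final, kept at 37 C, 5% CO2; luminescence loss indicates inhibition.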
HCV inh: HCV inhibition | Huh7.5.1 HCVcc-Cre infection, luciferase reporter, 44 h | Potency, µM (series often up to 41.8 µM), actives largely listed as inhibitors | 340,000 tested, 3.4% active | AID 651820
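Cells seeded at 1,000/well and cultured 4 h, then compounds added followed by HCVcc-Cre virus (~0.5 moi). After 44 h further culture, luciferase substrate was added, plates held 15 min at room temperature, and luminescence read for 15 sec.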
Pf growth 48h: inhibits P. falciparum growth in the first generation, 48 h; P. falciparum luciferase growth in erythrocytes, 48 h; Potency, µM (top dose mostly 28.7 µM), hits mostly inhibitors; 310,000 tested, 5.9% active; AID 504832
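Parasite viability was followed by luminescence of a genomically integrated firefly luciferase. Cultures held 0.1% parasitemia at 2% hematocrit (final), incubated under 5% CO2 at 37 C.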
Cycloheximide cs: affects cycloheximide protein synthesis inhibition readout, counter-screen; 300,000 tested, 12% active; cell reporter, cycloheximide protein synthesis inhibition counterscreen; AID 2314; max response, %; in the data active means max response mostly above about 13%, no sharp cut-off; inactive means mostly below about 14%; further: read at 38.3 µM for the half of the compounds with a filed dose
HCMV inh: human cytomegalovirus inhibition | activity change, negative = inhibition, % at 57.5 µM | AID 1259415 | 410,000 tested, 4.5% active | HFF cells, HCMV-luciferase reporter, 72 h; stronger effect = lower value; in the data active means activity change below about -60%; inconclusive means no clear call, values can overlap the other calls; inactive means above about -39%
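Inhibition of viral replication was scored as loss of reporter luminescence in HFFs infected with HCMV-luciferase (MOI 1 PFU/cell) for 72 h; compounds tested at 2 doses, normalized to buffer and Salinomycin controls.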
Shiga inhibitor: inhibitors of Shiga toxin in Vero cells | AID 2315 | inhibition, % at 38.7 µM | Vero cells, Shiga toxin protein synthesis inhibition reporter | 290,000 tested, 9.2% active; in the data active means inhibition mostly above about 28%, no sharp cut-off; inactive means mostly below about 43%
Large screens that a line does not name were inactive. Sampled rows, rich in hits. Any-hit rate of the full collection: about 21%. Unless noted, the call rests on the fitted dose curve; in most records, active means well fitted inhibition curve with a large enough effect; inconclusive means small, poorly fitted or top-dose-only effect, or another doubt; inactive means no such curve, though single readings can be large or run the other way.

COc1cccc(C2(c3cccc(OC)c3)CC2C(=O)Nc2cccc3ccccc23)c1 (stereo unspecified)	Pf growth 96h 5.2µM, Pf growth 48h 9.3µM
CCCCC(=O)Nc1ccc2c(c1)nc(CN1CCN(C(=O)OCC)CC1)n2C	Pf growth 48h inconclusive
COc1cc(C(=O)Nc2cccc3cccnc23)cc(OC)c1OC	Pf growth 96h inconclusive, HCV inh inconclusive, Pf growth 48h inconclusive
CCc1ccc(NCc2cc3cc4c(cc3n(CC(=O)Nc3ccccc3C)c2=O)OCCO4)cc1	none (no result: Pf growth 96h, HCV inh, Pf growth 48h, Cycloheximide cs, Shiga inhibitor)
CCC(C(=O)NCCc1ccco1)n1nc(C)c2c(C)n(-c3ccccc3)nc2c1=O (stereo unspecified)	HCMV inh inconclusive
CCc1nc(SCc2ccc(OC)cc2)n[nH]1	Cycloheximide cs 30, Shiga inhibitor 32
CN1C(=O)C(O)(CC(=O)/C=C/c2ccco2)c2ccccc21 (stereo unspecified)	none
Cc1c(CCC(=O)O)c(=O)oc2cc3occ(C(C)(C)C)c3cc12	Pf growth 96h 1.04µM
O=C(CCCCC(=O)NCc1cccs1)NCc1cccs1	Pf growth 96h inconclusive
CCc1cc(C(=O)Nc2ccccc2)cs1	Cycloheximide cs 41, Shiga inhibitor 106
CC(=O)N1c2ccc(S(=O)(=O)NCC3CCC(C(=O)Nc4cccc(C)c4)CC3)cc2CC1C (stereo unspecified)	none (no result: Pf growth 96h, HCV inh, Pf growth 48h, Cycloheximide cs, Shiga inhibitor)
COc1cc2c(c(OC)c1OC)C(=O)C(=Cc1ccccc1)O2	HCV inh inconclusive (no result: Pf growth 96h, Pf growth 48h, Cycloheximide cs, Shiga inhibitor)
Cn1c(=N)n(CC(=O)c2ccc(Br)cc2)c2ccccc21	HCV inh 6.3µM (no result: Pf growth 96h, Pf growth 48h, Cycloheximide cs, Shiga inhibitor)
Cc1ccc(Oc2ccc(NC(=O)CCC(=O)OCC(=O)c3cccs3)cc2)cc1C	Cycloheximide cs 16.9
COc1ccccc1NC(=O)C/C(C)=N/NC(=O)c1ccccn1	Cycloheximide cs 33, Shiga inhibitor 63
O=C(Nc1ccc(-c2cn3cccnc3n2)cc1)c1ccccc1F	none (no result: Pf growth 96h, HCV inh, Pf growth 48h, Cycloheximide cs, Shiga inhibitor)
CCOC(=O)c1ccc(OCCOc2ccccc2C)cc1	Pf growth 96h inconclusive, Cycloheximide cs 34 (no result: Shiga inhibitor)
O=c1c2c3c(sc2n(CCN2CCCCC2)c(=O)n1Cc1ccco1)CCCCC3	Pf growth 96h 2.6µM, HCV inh inconclusive (no result: Pf growth 48h)
Cc1ccc(C(=O)Nc2ccccc2N2CCOCC2)cc1S(=O)(=O)N1CCOCC1	Pf growth 96h inconclusive, Pf growth 48h 13µM (no result: Cycloheximide cs, Shiga inhibitor)
O=C(Nc1ccccc1N1CCCCC1)c1ccc(F)c(S(=O)(=O)N2CCOCC2)c1	Pf growth 96h inconclusive, HCV inh 10µM, Pf growth 48h 13µM (no result: Cycloheximide cs, Shiga inhibitor)
COC(=O)Nc1ccc2c(c1)N(C(=O)CCN1CCN3CCCC3C1)c1ccccc1CC2 (stereo unspecified)	Pf growth 96h inconclusive
CCS(=O)(=O)Nc1cccc(C2=NN(S(=O)(=O)c3ccc(F)cc3)C(c3cccs3)C2)c1 (stereo unspecified)	Pf growth 96h 8.28µM, Pf growth 48h inconclusive
CN(CCOc1ccc(Cl)cc1)C(=O)c1ccccc1SCC(=O)N1CCCC1	Pf growth 96h inconclusive, HCV inh 10µM, Pf growth 48h inconclusive, HCMV inh inconclusive (no result: Cycloheximide cs, Shiga inhibitor)
Cc1ccc(S(=O)(=O)Nc2ccccc2CNC2CCCCC2)cc1	none
COc1ccc(C(=O)n2cc(C(=O)c3cc(C)ccc3O)cn2)cc1	HCMV inh -67
O=C(COCC(=O)N1CCOCC1)N1CCOCC1	none
Cc1ccc(/C=C/C(=O)NCc2cccs2)cc1	Cycloheximide cs 66, Shiga inhibitor 139
O=Cc1c(NC2CCCCC2)c2ccccc2[nH]c1=O	Pf growth 96h inconclusive
COc1ccc(N2CS(=O)(=O)/C(=C/N(C)C)C2=O)cc1	Cycloheximide cs 38.9, Shiga inhibitor 75.4
CCOC(=O)C1=C(Cc2ccc(OC)cc2)C(=O)c2ccccc2C1=O	HCV inh inconclusive, Pf growth 48h 4.65µM, Cycloheximide cs 26.8 (no result: Pf growth 96h, HCMV inh)
COc1ccc(-n2ncc3c(NCCCOC(C)C)ncnc32)cc1	none (no result: Pf growth 96h, HCV inh, Pf growth 48h, Cycloheximide cs, Shiga inhibitor)
COc1ccc(-c2oc3ncn4nc(COc5ccc(C)cc5)nc4c3c2-c2ccc(OC)cc2)cc1	none (no result: Pf growth 96h, HCV inh, Pf growth 48h, Cycloheximide cs, Shiga inhibitor)
